Assay outcomes: PubChem BioAssay, several laboratories
ATG4B inhibitor: blocks human ATG4B protease cleavage of LC3 substrate. Q9Y4P1. ATG4B cleavage of LC3-PLA2, NBD-HPC fluorescence, 1 h. inhibition, % at 8.33 µM. hit rate 0.51% among 340,000. AID 504462; in the data active means inhibition above about 40%
H9c2 protect: modulators protecting cardiomyocytes from myocardial damage | H9c2 cardiomyocytes, H2O2 injury protection, ATPLite, 2 h | hit rate 0.63% among 360,000 | protection from H2O2 cell death, % at 20 µM;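 active means compounds giving at least 50% protection of heart cells from peroxide-induced death in the single-dose screen, raw or plate-pattern-corrected value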;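 further: 0% = DMSO wells with peroxide and 100% = DMSO wells without peroxide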
PP1 counter: blocks human PP1-alpha phosphatase, a PP5 counter-screen | P62136 | purified PP1alpha, OMFP fluorescence | inhibition, % at 6.7 µM | hit rate 0.9% among 320,000 | AID 2235;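 active means inhibition above the mean inhibition of all tested compounds plus 3 SD, computed separately for each screening campaign, cut at about 15% in these data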
PP5 inh: PP5 (human) phosphatase inhibition; P53041; purified PP5c, OMFP substrate fluorescence; inhibition, % at 6.7 µM; hit rate 0.18% among 320,000; AID 1987;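 active means inhibition above the campaign's mean inhibition across all tested compounds plus 3 SD, cut at about 9.5% in these data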;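 further: 0% = DMSO only and 100% = 100 µM cantharidin control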
Target sequence (P53041 whole entry, looked up): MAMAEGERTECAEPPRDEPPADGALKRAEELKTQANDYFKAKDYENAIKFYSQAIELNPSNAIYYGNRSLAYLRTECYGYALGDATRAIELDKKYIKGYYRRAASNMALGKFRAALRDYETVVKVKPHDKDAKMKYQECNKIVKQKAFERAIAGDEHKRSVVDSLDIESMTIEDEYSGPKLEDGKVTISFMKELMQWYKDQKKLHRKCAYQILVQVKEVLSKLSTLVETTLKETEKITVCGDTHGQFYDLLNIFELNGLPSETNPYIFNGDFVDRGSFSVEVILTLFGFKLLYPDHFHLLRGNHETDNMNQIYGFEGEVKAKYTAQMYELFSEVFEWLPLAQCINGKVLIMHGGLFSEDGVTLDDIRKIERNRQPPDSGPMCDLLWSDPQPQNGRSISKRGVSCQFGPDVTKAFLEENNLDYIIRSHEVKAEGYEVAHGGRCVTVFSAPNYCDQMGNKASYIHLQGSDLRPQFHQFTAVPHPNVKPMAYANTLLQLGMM
* marks the source's active call; other numbers are inactive results; . = no result shown. This is a sample that favours compounds with a hit; in the whole collection about 1.9% have one here.

SMILES	ATG4B inhibitor	H9c2 protect	PP1 counter	PP5 inh
C=C(C)C(=O)Nc1ccc2c(c1)OCCOCCOCCO2	-7	4	17*	-2
Cc1ccc(COc2ccccc2-c2cc(C(=O)N/N=C/c3cccnc3)[nH]n2)cc1	5	50*	8	3
NC(=O)CC(NC(=O)c1ccc(Br)cc1)c1ccc(N2CCN(c3ccccc3)CC2)c([N+](=O)[O-])c1 (centres undefined)	-12	-18	15*	2
C/C(=N\NC(=O)COc1ccccc1-c1ccccc1)c1ccc(O)cc1O	18	54*	-2	1
Cc1ccc(-n2cc(-c3ccccc3)c3c(N4CCOCC4)ncnc32)cc1	1	57*	.	.
COc1cccc(/C=N/NC(=O)CNC(=O)c2ccncc2)c1O	9	60*	-7	-1
CS/C(=N\S(=O)(=O)c1ccccc1)c1ccccc1	-11	56*	-3	0
Cc1[nH]c(=O)nc(SCc2cccc(Cl)c2)c1C#N	21	0	1	1
COc1cccc(N=Nc2c(N)[nH][nH]c2=O)c1	-15	-11	0	-1
O=C(NCCc1nc2ccccc2[nH]1)c1ccc(Cl)c([N+](=O)[O-])c1	-3	-4	1	3
Cc1cc(NC(=O)c2ccc(COc3ccccc3Cl)o2)no1	-5	-3	-2	-1
Cc1ccc(S(=O)(=O)Nc2nc3ccccc3nc2Nc2cccc(S(=O)(=O)N3CCCC3)c2)cc1	-9	-22	3	1
O=c1cc(Nc2cccc(Br)c2)[nH]c(=O)[nH]1	-2	-1	5	3
CCc1ccccc1NC(=O)COC(=O)C1C2CC3OC(=O)C1C3C2 (centres undefined)	0	2	1	4
CCCC(=O)NC(c1ccco1)c1cc([N+](=O)[O-])c2cccnc2c1O (centres undefined)	7	55*	6	-1
Oc1ccc(C2CNCc3sccc32)cc1O (centres undefined)	-1	54*	-2	-1
Cc1ccccc1Nc1c(-c2ccccn2)nc2c(C)cccn12	6	-4	13	2
COc1cc(-c2cc(C(=O)Nc3ccc(S(=O)(=O)NCc4ccco4)cc3)c3ccccc3n2)cc(OC)c1OC	2	61*	5	3
CCOC(=O)c1cc(-c2ccccc2)sc1NC(=O)C(C)C	-3	-6	-3	2
CCCCn1c(N)c(N(CCOC)C(=O)c2cc(Cl)nc3ccccc23)c(=O)[nH]c1=O	-5	6	-6	1
COc1ccc(CNC(=O)c2ccc3ccccc3n2)cc1	-1	-5	17*	4
Cc1ccc2nc(-c3ccc(NC(=O)CSc4nccc(=O)[nH]4)cc3)sc2c1	-3	-1	2	1
Cc1cnc(C(=O)OCC(=O)N2c3ccccc3NC(=O)C2(C)C)cn1	-9	-3	-1	1
O=C(NCc1ccccc1)C1=C[C@@H](c2csc3ccccc23)C[C@@H](OCc2ccc(CO)cc2)O1	3	-5	7	0
CCCn1nc(C(=O)OCC(=O)c2c(N)n(C)c(=O)n(C)c2=O)c2ccccc2c1=O	5	61*	1	1
SMILES	ATG4B inhibitor	H9c2 protect	PP1 counter	PP5 inh
O=C(NCCSc1ncc(-c2ccc(F)cc2)[nH]1)c1ccc2c(c1)OCO2	0	1	3	2
CCOc1ccc(N=C2SC(C(=O)Nc3ccccc3C#N)C(N)=C2C(=O)Nc2ccc(Cl)cc2)cc1 (centres undefined)	0	-1	19*	4
COc1ccccc1/C=C1\SC(=S)N(CCC(=O)NNC(=O)c2ccccc2O)C1=O	-1	60*	5	1
O=C(N/N=C/c1c(O)ccc2ccccc12)c1ccc[n+](CCO)c1	-1	56*	2	3
CC(=O)Nc1cc(-c2ccccc2)cn2c(-c3cccc(C(C)=O)c3)cnc12	.	51*	.	.
CC(C)(C)c1cc(CCC(=O)NCC2CCCO2)cc(C(C)(C)C)c1O (centres undefined)	-6	0	2	4
Cc1cc(C)cc(NC(=O)CSc2ccc(-c3ccccn3)nn2)c1	4	67*	-2	4
CCOCCN1CCN(c2c(CC)c(C)nc3cc(-c4cc(OC)cc(OC)c4)nn23)CC1	-30	73*	4	5
Cc1cccc(NCc2ccc(O)c3ncccc23)c1	2	58*	3	0
CC(=O)Nc1ccc(NC(=O)C(C)OC(=O)CCCOc2ccc(Cl)c(C)c2)cc1 (centres undefined)	-6	1	2	1
COc1ccc(-c2cc(C(=O)Nc3ccccc3N3CCOCC3)c3ccccc3n2)cc1OC	-10	62*	5	3
COc1cc(/C=N/NC(=O)c2cc(O)cc(O)c2)ccc1OC(=O)c1ccccc1	-15	56*	.	.
COc1ccc(-c2cc(C(=O)N(C)Cc3cccc(OC)c3OC)c3ccccc3n2)cc1OC	-4	29	-2	0
O=C(CN1CCOCC1)N/N=C/c1c(O)ccc2ccccc12	-3	69*	-4	3
O=C1c2ccccc2NC(c2ccc(Cl)cc2Cl)N1O (centres undefined)	3	61*	-1	0
COc1ccc(-c2nn3c(-c4ccco4)nnc3s2)cc1OC	-24	77*	2	0
CC(=O)c1cccc(S(=O)(=O)N2CCn3cccc3C2C)c1 (centres undefined)	-12	-3	5	4
CN(Cc1ccccc1)C(=O)COC(=O)C1CCN(S(=O)(=O)c2ccc(Cl)c(C(F)(F)F)c2)CC1	-11	-6	2	7
O=C(Nc1ccccc1C(F)(F)F)C1CCN(C(=O)Cc2ccccc2)CC1	0	0	3	3
COc1ccc(Cc2nnc(N/N=C/c3ccc(O)cc3O)[nH]c2=O)cc1OC	-11	52*	2	3
Cc1c(NC(=O)c2cc3ccccc3o2)c(=O)n(-c2ccccc2)n1C	-2	-2	-2	0
O=C(Cc1csc(NC(=O)Nc2ccc(Cl)cc2)n1)NCc1ccccn1	-8	-22	5	-1
CC1CCc2c(sc3nc(CN4CCN(S(=O)(=O)c5ccccc5[N+](=O)[O-])CC4)[nH]c(=O)c23)C1 (centres undefined)	-20	-6	16*	6
O=C1NC2=C(C(=O)CCC2)C(c2ccc([N+](=O)[O-])cc2)N1 (centres undefined)	0	0	-5	-1
C=CCOC(=O)C1=C[C@H](c2cn(C(C)=O)c3ccccc23)C[C@H](OCc2ccc(CO)cc2)O1	-10	51*	2	3
CN(CC(=O)Nc1ccc(Cl)c(C(F)(F)F)c1)C(=O)Cc1n[nH]c(=O)c2ccccc12	-4	30	-1	0
COc1ccc(Br)cc1/C(C)=N/NC1=NCCN1	-3	-26	2	1
O=C(CN1CCN(S(=O)(=O)c2ccc(Br)cc2)CC1)c1ccc(O)c(O)c1	0	71*	11	1
O=c1[nH]ccc2c(O)cccc12	-2	90*	-2	-2
O=C(CSc1nc2ccccc2c(=O)[nH]1)N1CCCCC1	-1	71*	0	3
